Experimental data published in PMC5540273 (PLoS ONE, 2017).

Experiments:
Conditions in all cases: concentration: 1 μM,replicates: in singlicate; n = 1
NEK11 = system: NEK11
NEK1 = system: NEK1
NEK2 = system: NEK2
NEK3 = system: NEK3
NEK4 = system: NEK4
NEK5 = system: NEK5
NEK6 = system: NEK6
NEK7 = system: NEK7
NEK9 = system: NEK9
NIK = system: T1, NIK
T1 construct: gene MAP3K14
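Also: KINOMEscan kinase panel screen.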

Which results are given for `COC(=O)c1cccc(NC(=O)NC2CCN(c3ccnc(NCc4ccc(F)cc4)n3)CC2)c1` [GSK1379860]?
%Inh (NEK11): 7%; %Inh (NEK1): 0%; %Inh (NEK2): 0%; %Inh (NEK3): 0%; %Inh (NEK4): 6%; %Inh (NEK5): 0%; %Inh (NEK6): 0%; %Inh (NEK7): 4%; %Inh (NEK9): 0%; %Inh (NIK): 8%

What does the source list for `O=C(Nc1n[nH]c2cc(-c3ccco3)ccc12)C1CC1` [SB-737447]?
%Inh (NEK11): 24%; %Inh (NEK1): 6%; %Inh (NEK2): 0%; %Inh (NEK3): 28%; %Inh (NEK4): 7%; %Inh (NEK5): 0%; %Inh (NEK6): 0%; %Inh (NEK7): 0%; %Inh (NEK9): 0%; %Inh (NIK): 0%

With `CC(=O)c1c(-c2ccncc2)[nH]c(-c2ccncc2)c1C` [GW493036] as the compound, how does the “%Inh” value (NEK11) read?
Its value is 0%.

What about the “%Inh” value (NEK1) of the same compound?
The value was 0%.

What about the “%Inh” value (NEK2) of the same compound?
The value was 0%.

And the “%Inh” value (NEK3)?
The value was 47%.

What about the “%Inh” value (NEK4) of the same compound?
Its value is 4%.

What about the “%Inh” value (NEK5) of the same compound?
The value was 19%.

What about the “%Inh” value (NEK6) of the same compound?
The value was 0%.

What about the “%Inh” value (NEK7) of the same compound?
The value was 0%.

And the “%Inh” value (NEK9)?
Its value is 27%.

What about the “%Inh” value (NIK) of the same compound?
The value was 28%.

`Cn1ccc2ncnc(Oc3ccc(NC(=O)Nc4cccc(C(F)(F)F)c4)c(Cl)c3)c21` was tested. Which “%Inh” value (NEK11) did it give?
Its value is 0%.

And the “%Inh” value (NEK1)?
Its value is 0%.

And the “%Inh” value (NEK2)?
The value was 0%.

And the “%Inh” value (NEK3)?
The value was 9%.

What about the “%Inh” value (NEK4) of the same compound?
The value was 0%.

What about the “%Inh” value (NEK5) of the same compound?
The value was 0%.

What about the “%Inh” value (NEK6) of the same compound?
Its value is 9%.

And the “%Inh” value (NEK7)?
Its value is 0%.

And the “%Inh” value (NEK9)?
Its value is 0%.

And the “%Inh” value (NIK)?
Its value is 7%.

What does the source list for `O=C(Nc1ccc(Oc2ccc3nc(NC(=O)C4CC4)cn3n2)c(F)c1)c1cccn(-c2ccccc2)c1=O`?
%Inh (NEK11): 0%; %Inh (NEK1): 0%; %Inh (NEK2): 0%; %Inh (NEK3): 8%; %Inh (NEK4): 0%; %Inh (NEK5): 54%; %Inh (NEK6): 6%; %Inh (NEK7): 0%; %Inh (NEK9): 0%; %Inh (NIK): 0%

For `CC(C)c1nc(-c2cccc(NS(=O)(=O)c3ccccc3)c2)c(-c2ccnc(Nc3ccc4c(c3)CN(C)CC4)n2)s1` [GSK1649598], which “%Inh” value (NEK11) is on record?
The value was 97.7%.

And the “%Inh” value (NEK1)?
The value was 14%.

What about the “%Inh” value (NEK2) of the same compound?
The value was 34%.

What about the “%Inh” value (NEK3) of the same compound?
The value was 27%.

And the “%Inh” value (NEK4)?
The value was 18%.

And the “%Inh” value (NEK5)?
Its value is 0%.

And the “%Inh” value (NEK6)?
The value was 0%.

And the “%Inh” value (NEK7)?
The value was 0%.

What about the “%Inh” value (NEK9) of the same compound?
Its value is 51%.

What about the “%Inh” value (NIK) of the same compound?
The value was 3%.

Which “%Inh” value (NEK11) does the source give for `COc1cccc(CNC(=O)NC2CCN(c3ccnc(Nc4cc(OC)c(OC)c(OC)c4)n3)C2)c1` (stereo not shown) [GSK1379765] here?
The value was 15%.

What about the “%Inh” value (NEK1) of the same compound?
Its value is 0%.

What about the “%Inh” value (NEK2) of the same compound?
The value was 0%.

What about the “%Inh” value (NEK3) of the same compound?
The value was 45%.

What about the “%Inh” value (NEK4) of the same compound?
Its value is 31%.

And the “%Inh” value (NEK5)?
Its value is 95.9%.

And the “%Inh” value (NEK6)?
The value was 0%.

And the “%Inh” value (NEK7)?
The value was 15%.

What about the “%Inh” value (NEK9) of the same compound?
The value was 31%.

What about the “%Inh” value (NIK) of the same compound?
The value was 30%.
